In article PMC7862700, “An all-to-all approach to the identification of sequence-specific readers for epigenetic DNA modifications on cytosine” one finds binding signal data, which are given here for one sequence.

What all share (experiment): DAPPL (digital affinity profiling via proximity ligation, sequencing); 10 mM Tris-HCl pH 7.5, 50 mM NaCl, 1 mM DTT, 4% glycerol, room temperature, 30 min; GST-TFs on glutathione beads, 16-mer random dsDNA library, 0.1% formaldehyde crosslink after washing; high values mean tight binding
In test [1] the target is T1, FLI1 (Homo sapiens, UniProt Q01543 1-452).
T1 sequence: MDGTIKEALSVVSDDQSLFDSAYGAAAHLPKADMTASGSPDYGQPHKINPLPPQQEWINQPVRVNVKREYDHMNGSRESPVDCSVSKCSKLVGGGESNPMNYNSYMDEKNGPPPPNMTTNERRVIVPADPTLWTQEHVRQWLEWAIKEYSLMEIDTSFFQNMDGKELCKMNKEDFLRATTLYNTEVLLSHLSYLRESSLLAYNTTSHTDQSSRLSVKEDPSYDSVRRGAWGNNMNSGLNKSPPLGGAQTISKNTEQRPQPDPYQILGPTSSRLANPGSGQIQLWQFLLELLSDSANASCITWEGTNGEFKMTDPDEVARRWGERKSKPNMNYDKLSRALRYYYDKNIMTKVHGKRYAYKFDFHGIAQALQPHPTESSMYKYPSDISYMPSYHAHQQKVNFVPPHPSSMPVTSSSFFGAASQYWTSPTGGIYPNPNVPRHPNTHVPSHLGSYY
The conditions noted are these: protein: recombinant; tags: N-terminal GST; dsDNA, one strand shown. In short, it runs like this: (§1)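 After expression in yeast as GST fusions, human transcription factors were bound to glutathione beads, DNA-barcoded and mixed with a tag-only sample. The pools were incubated with 200 nmole of a 16-mer random double-stranded DNA library in Tris/NaCl/DTT/glycerol buffer (30 min, room temperature), washed and crosslinked with 0.1% formaldehyde. Proximity ligation with BsaI/T4 ligase ran for 1 h at 37 °C, before PCR amplification and sequencing on an Illumina NextSeq500. Binding signal is a hexamer's read frequency for a factor divided by its frequency for the tag-only sample.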

Test [2] concerns the target T2, ELK1 (Homo sapiens, UniProt P19419 1-428).
T2 sequence: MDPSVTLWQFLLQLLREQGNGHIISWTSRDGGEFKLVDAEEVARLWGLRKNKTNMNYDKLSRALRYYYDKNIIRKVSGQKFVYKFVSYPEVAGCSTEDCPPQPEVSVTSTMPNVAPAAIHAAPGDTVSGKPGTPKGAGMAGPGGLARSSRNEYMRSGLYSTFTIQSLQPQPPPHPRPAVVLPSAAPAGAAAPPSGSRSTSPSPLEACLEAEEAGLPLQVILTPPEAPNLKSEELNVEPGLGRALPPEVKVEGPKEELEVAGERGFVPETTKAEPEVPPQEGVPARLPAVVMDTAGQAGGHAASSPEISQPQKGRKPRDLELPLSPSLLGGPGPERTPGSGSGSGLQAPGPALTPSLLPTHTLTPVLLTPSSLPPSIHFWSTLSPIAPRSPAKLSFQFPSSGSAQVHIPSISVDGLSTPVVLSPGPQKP
The note with it: protein: recombinant; tags: N-terminal GST; dsDNA, one strand shown. The essentials: as §1

Test [3] has as its target T3, GABPA (Homo sapiens, UniProt Q06546 1-454).
T3 sequence: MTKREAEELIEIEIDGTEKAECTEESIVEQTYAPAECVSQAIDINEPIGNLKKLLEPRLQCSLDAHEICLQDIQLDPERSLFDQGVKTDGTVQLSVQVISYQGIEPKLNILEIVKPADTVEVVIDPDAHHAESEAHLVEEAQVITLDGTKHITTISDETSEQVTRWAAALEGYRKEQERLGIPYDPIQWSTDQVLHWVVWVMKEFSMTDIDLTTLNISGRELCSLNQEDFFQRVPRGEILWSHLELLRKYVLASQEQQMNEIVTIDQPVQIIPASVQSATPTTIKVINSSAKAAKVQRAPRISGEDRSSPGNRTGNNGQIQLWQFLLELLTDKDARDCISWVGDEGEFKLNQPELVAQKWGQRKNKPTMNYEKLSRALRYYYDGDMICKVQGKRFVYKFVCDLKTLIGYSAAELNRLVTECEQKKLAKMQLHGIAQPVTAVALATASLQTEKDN
The conditions noted are these: protein: recombinant; tags: N-terminal GST; dsDNA, one strand shown. In short, it runs like this:
as §1

Test [4] concerns the target T4, ERG (Homo sapiens, UniProt P11308 1-479).
T4 sequence: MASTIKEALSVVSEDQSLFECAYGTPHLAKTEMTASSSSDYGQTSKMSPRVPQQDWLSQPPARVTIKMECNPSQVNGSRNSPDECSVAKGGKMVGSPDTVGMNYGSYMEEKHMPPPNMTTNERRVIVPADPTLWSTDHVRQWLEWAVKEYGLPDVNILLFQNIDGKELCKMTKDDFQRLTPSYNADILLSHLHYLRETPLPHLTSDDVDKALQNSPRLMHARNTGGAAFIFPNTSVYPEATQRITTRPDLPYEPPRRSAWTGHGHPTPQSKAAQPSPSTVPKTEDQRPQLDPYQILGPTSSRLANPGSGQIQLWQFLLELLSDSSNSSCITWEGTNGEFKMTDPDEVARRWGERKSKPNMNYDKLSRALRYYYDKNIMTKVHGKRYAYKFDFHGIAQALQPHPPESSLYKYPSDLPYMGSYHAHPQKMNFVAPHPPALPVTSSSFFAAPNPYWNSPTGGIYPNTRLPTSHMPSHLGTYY
The conditions noted are these: protein: recombinant; tags: N-terminal GST; dsDNA, one strand shown. The essentials: as §1

Test [5] has as its target ELF1 (Homo sapiens, UniProt P32519 1-619). The conditions noted are these: protein: recombinant; tags: N-terminal GST; dsDNA, one strand shown. The essentials:
as §1

Test [6] concerns the target T5, EHF (Homo sapiens, UniProt Q9NZC4 1-300).
T5 sequence: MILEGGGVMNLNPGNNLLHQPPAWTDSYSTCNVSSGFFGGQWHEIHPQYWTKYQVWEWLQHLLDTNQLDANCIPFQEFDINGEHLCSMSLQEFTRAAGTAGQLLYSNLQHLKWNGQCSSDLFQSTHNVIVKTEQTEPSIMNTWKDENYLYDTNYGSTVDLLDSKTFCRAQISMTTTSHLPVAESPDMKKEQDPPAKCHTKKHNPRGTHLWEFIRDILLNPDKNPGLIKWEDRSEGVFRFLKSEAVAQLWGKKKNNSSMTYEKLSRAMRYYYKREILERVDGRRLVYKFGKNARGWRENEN
The note with it: protein: recombinant; tags: N-terminal GST; dsDNA, one strand shown. The essentials:
as §1

Test [7] deals with SPI1 (Homo sapiens, UniProt P17947 1-270). The note with it: protein: recombinant; tags: N-terminal GST; dsDNA, one strand shown. The essentials: as §1
The target of test [8] is SPIB (Homo sapiens, UniProt Q01892 1-262). The conditions noted are these: protein: recombinant; tags: N-terminal GST; dsDNA, one strand shown. The essentials: as §1
Sequence of SPIB (Q01892 whole entry): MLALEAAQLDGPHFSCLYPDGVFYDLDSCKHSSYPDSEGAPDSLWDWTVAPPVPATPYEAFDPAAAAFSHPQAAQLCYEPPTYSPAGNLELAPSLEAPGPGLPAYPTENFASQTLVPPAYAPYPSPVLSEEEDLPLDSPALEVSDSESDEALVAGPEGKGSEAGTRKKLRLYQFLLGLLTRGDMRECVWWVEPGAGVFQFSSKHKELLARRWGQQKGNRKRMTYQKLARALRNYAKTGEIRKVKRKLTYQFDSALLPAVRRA
Test [9] concerns the target T6, ELK3 (Homo sapiens, UniProt P41970 1-407).
T6 sequence: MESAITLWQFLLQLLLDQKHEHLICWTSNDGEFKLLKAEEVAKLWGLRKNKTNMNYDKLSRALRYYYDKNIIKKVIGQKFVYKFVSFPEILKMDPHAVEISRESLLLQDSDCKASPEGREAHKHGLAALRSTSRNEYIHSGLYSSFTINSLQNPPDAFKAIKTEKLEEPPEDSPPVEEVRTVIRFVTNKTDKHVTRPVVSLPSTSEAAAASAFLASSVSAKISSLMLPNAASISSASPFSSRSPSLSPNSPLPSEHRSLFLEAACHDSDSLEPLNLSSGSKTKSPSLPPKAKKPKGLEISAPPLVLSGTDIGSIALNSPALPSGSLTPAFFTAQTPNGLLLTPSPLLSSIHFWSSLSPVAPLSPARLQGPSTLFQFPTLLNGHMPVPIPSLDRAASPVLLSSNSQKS
The conditions noted are these: protein: recombinant; tags: N-terminal GST; dsDNA, one strand shown. In short, it runs like this:
as §1

The target in test [10] is T7, FEV (Homo sapiens, UniProt Q99581 1-238).
T7 sequence: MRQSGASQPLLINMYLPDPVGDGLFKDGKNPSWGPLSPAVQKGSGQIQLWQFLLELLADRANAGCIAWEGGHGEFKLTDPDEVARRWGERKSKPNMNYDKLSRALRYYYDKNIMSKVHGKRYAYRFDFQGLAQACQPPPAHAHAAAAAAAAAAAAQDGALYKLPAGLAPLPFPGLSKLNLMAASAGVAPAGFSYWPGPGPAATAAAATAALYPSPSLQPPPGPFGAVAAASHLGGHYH
The note with it: protein: recombinant; tags: N-terminal GST; dsDNA, one strand shown. In short, it runs like this:
as §1

The target in test [11] is ETV5 (Homo sapiens, UniProt P41161 1-510). The conditions noted are these: protein: recombinant; tags: N-terminal GST; dsDNA, one strand shown. In short, it runs like this:
as §1

For test [12], the target named is HSF1 (Homo sapiens, UniProt Q00613 1-529). The conditions noted are these: protein: recombinant; tags: N-terminal GST; chain copies: 3; dsDNA, one strand shown. The essentials: as §1
Sequence of HSF1 (Q00613 whole entry): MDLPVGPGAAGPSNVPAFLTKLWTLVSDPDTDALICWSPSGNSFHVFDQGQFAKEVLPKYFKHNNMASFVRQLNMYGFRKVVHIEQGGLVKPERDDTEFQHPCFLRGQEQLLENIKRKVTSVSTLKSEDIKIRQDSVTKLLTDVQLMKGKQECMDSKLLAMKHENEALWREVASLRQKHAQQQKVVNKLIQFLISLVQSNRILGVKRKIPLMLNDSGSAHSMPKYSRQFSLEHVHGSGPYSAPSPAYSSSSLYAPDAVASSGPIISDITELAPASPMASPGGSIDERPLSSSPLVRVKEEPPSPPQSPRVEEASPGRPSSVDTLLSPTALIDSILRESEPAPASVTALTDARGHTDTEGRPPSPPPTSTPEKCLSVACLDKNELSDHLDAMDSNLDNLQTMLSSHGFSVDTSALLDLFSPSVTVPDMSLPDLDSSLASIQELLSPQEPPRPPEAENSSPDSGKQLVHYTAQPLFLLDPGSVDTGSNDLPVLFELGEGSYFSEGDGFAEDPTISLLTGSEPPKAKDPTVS
For test [13], the target named is T8, SPIC (Homo sapiens, UniProt Q8N5J4 1-248).
T8 sequence: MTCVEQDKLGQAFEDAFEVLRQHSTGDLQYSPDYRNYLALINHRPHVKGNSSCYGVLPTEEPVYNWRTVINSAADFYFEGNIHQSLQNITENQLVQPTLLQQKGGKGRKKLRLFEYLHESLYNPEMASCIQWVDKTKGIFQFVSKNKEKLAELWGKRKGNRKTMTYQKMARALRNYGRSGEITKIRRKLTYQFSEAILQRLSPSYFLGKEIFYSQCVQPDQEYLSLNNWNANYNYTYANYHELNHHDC
The note with it: protein: recombinant; tags: N-terminal GST; dsDNA, one strand shown. In short, it runs like this:
as §1

Test [14] concerns the target ELF4 (Homo sapiens, UniProt Q99607 1-663). The conditions noted are these: protein: recombinant; tags: N-terminal GST; dsDNA, one strand shown. In short, it runs like this: as §1
For test [15], the target named is T9, ELK4 (Homo sapiens, UniProt P28324-2 1-405).
T9 sequence: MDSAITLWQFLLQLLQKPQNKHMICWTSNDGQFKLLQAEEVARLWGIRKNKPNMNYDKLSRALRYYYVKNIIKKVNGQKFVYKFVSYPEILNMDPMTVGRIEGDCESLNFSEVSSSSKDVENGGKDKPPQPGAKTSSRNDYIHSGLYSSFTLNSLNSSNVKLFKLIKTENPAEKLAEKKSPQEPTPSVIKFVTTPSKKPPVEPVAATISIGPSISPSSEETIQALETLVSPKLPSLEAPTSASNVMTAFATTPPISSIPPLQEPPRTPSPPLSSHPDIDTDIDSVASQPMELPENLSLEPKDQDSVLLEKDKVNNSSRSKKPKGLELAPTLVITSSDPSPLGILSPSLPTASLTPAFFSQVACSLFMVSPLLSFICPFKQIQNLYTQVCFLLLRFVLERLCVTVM
The conditions noted are these: protein: recombinant; tags: N-terminal GST; dsDNA, one strand shown. The essentials: as §1

Test [16] has as its target T10, ETV2 (Homo sapiens, UniProt O00321 1-342).
T10 sequence: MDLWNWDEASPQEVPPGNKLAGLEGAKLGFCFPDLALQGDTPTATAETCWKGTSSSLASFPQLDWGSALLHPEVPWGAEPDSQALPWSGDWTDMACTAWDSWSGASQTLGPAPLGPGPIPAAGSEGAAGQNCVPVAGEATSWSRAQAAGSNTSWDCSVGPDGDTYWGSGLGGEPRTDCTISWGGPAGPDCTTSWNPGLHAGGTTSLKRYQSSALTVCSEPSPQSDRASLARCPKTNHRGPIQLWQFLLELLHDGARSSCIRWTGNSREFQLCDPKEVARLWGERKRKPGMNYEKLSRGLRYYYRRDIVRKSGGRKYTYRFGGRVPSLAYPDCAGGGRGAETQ
The conditions noted are these: protein: recombinant; tags: N-terminal GST; dsDNA, one strand shown. In short, it runs like this:
as §1

The target of test [17] is T11, ELF3 (Homo sapiens, UniProt P78545 1-371).
T11 sequence: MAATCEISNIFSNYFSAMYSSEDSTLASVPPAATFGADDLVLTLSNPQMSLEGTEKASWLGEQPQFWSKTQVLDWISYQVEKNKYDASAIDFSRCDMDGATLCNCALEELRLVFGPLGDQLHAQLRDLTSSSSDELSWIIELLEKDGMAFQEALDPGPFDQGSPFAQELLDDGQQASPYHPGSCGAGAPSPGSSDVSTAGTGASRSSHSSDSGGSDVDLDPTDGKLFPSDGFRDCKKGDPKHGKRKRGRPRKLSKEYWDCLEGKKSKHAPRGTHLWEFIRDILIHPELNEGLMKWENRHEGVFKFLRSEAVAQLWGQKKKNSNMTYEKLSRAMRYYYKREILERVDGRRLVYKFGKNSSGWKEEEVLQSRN
The conditions noted are these: protein: recombinant; tags: N-terminal GST; dsDNA, one strand shown. The essentials:
as §1

The target in test [18] is ETV1 (Homo sapiens, UniProt P50549 1-477). The conditions noted are these: protein: recombinant; tags: N-terminal GST; dsDNA, one strand shown. In short, it runs like this: as §1
Sequence of ETV1 (P50549 whole entry): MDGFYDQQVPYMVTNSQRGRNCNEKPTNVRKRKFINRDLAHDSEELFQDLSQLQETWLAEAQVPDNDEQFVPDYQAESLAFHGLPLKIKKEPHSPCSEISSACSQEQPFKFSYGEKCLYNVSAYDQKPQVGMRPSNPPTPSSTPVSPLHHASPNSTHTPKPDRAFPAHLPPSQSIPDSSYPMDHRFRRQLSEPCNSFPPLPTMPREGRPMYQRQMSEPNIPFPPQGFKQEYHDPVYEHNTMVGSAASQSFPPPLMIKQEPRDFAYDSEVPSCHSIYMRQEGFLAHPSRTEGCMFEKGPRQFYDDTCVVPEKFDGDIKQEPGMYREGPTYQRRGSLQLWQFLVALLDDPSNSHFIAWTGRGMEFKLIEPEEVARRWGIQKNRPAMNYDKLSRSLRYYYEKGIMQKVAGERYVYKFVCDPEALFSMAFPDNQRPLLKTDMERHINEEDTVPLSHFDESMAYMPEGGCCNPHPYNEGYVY

Sequence of ETV5 (P41161 whole entry): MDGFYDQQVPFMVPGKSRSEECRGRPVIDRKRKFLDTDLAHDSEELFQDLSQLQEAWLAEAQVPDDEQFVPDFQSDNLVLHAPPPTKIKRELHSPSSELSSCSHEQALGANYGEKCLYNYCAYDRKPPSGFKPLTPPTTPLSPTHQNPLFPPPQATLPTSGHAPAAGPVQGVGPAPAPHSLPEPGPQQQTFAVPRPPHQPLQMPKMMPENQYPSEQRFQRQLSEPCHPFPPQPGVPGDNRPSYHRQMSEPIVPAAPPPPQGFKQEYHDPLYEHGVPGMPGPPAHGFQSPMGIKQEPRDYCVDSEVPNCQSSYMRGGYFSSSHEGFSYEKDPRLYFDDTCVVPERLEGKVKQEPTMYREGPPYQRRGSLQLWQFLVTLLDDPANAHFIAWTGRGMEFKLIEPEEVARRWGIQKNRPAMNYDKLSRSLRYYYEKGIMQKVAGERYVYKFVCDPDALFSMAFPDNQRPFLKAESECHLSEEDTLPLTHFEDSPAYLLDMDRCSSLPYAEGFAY
Sequence of ELF4 (Q99607 whole entry): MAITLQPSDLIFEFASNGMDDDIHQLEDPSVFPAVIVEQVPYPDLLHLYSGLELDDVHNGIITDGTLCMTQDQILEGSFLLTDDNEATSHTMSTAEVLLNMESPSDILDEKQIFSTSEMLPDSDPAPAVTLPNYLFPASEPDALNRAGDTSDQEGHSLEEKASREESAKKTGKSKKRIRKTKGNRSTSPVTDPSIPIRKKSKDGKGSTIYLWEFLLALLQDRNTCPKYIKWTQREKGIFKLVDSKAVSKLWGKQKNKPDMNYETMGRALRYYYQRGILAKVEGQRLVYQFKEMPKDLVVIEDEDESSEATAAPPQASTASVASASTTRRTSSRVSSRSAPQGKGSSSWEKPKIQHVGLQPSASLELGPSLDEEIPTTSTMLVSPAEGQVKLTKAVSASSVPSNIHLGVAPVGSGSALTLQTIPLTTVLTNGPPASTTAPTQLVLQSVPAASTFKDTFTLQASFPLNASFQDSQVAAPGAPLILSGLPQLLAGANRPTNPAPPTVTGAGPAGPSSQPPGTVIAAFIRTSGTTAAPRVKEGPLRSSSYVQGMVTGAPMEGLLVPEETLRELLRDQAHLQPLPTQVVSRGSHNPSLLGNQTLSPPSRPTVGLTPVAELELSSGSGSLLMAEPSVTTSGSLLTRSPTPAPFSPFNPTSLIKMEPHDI
Sequence of ELF1 (P32519 whole entry): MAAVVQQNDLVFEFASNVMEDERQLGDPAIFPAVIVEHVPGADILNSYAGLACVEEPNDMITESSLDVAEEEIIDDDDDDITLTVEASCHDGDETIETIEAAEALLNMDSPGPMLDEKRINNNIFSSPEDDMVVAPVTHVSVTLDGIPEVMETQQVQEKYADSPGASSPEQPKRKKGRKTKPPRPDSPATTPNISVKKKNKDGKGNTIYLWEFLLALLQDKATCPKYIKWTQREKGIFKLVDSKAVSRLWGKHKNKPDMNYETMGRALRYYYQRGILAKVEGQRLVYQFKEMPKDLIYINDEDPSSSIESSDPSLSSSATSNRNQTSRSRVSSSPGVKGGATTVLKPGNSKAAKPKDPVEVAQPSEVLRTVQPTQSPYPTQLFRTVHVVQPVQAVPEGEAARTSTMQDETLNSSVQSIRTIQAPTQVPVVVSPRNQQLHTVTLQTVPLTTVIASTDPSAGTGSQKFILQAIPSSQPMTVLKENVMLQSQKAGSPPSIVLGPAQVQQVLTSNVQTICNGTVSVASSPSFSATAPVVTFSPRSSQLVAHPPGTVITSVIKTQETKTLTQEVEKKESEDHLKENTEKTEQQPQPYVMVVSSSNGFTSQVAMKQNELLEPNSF

With AACAAG, the binding signal in test [1] was 1.08 fold enrichment (6-mer frequency, TF over GST control); in test [2], 1.08 fold enrichment (6-mer frequency, TF over GST control); in test [3], 1.15 fold enrichment (6-mer frequency, TF over GST control); in test [4], 1.14 fold enrichment (6-mer frequency, TF over GST control); in [5], 1.13 fold enrichment (6-mer frequency, TF over GST control); in [6] it was 1.17 fold enrichment (6-mer frequency, TF over GST control). Also, the binding signal in test [7] was 1.04 fold enrichment (6-mer frequency, TF over GST control); in test [8], 1.06 fold enrichment (6-mer frequency, TF over GST control); in test [9], 1.22 fold enrichment (6-mer frequency, TF over GST control); in test [10] it was 1.03 fold enrichment (6-mer frequency, TF over GST control); in test [11] it was 1.14 fold enrichment (6-mer frequency, TF over GST control); in test [12], 1.03 fold enrichment (6-mer frequency, TF over GST control). In addition, the binding signal in [13] is 1.15 fold enrichment (6-mer frequency, TF over GST control); in [14], 1.17 fold enrichment (6-mer frequency, TF over GST control); in test [15], 1.01 fold enrichment (6-mer frequency, TF over GST control); in [16], 1 fold enrichment (6-mer frequency, TF over GST control); in test [17], 1.26 fold enrichment (6-mer frequency, TF over GST control); in test [18] it was 1.13 fold enrichment (6-mer frequency, TF over GST control).
